Results published in the supplement of paper PMC6411743.
± gives the standard deviation of the averaged measurements. Of roughly 5,400 targets only a part is listed; those with the largest changes were picked by preference.

Compound: Nc1nc2c(ncn2[C@@H]2O[C@H](COP(=O)(O)OP(=O)(O)OP(=O)(O)O)[C@@H](O)[C@H]2O)c(=O)[nH]1 [guanosine triphosphate]
Assay: NP40-soluble protein abundance relative to vehicle (solubility fold change) (ratio); higher = more soluble protein in presence of GTP
Outline: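 Crude Jurkat lysate, prepared by Dounce homogenisation, was exposed to eight concentrations from 0.1 to 10 mM for 10 min at room temperature and then 3 min at 37 °C. Solubilisation used 0.8% NP40 with benzonase for 60 min at 4 °C, followed by ultracentrifugation and TMT labelling of the supernatant for LC-MS/MS. After vsn normalisation of intensities, each value is the fold change against the detergent-processed vehicle within each replicate, across three independent experiments.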

UniProt P54577, sequence (P54577 whole entry): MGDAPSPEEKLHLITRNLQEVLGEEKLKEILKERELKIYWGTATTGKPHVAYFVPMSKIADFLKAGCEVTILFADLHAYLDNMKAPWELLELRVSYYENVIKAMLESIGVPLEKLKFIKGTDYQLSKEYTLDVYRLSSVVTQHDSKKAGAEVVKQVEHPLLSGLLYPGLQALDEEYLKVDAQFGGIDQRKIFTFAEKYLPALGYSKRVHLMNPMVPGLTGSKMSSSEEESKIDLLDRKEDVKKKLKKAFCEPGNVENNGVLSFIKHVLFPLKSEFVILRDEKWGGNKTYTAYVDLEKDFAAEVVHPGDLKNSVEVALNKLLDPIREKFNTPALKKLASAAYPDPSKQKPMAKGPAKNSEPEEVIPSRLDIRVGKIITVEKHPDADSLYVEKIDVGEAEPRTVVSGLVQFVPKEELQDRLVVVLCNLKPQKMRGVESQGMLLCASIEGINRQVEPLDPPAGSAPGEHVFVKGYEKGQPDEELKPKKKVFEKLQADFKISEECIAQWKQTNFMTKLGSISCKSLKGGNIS
UniProt O60216, sequence (O60216 whole entry): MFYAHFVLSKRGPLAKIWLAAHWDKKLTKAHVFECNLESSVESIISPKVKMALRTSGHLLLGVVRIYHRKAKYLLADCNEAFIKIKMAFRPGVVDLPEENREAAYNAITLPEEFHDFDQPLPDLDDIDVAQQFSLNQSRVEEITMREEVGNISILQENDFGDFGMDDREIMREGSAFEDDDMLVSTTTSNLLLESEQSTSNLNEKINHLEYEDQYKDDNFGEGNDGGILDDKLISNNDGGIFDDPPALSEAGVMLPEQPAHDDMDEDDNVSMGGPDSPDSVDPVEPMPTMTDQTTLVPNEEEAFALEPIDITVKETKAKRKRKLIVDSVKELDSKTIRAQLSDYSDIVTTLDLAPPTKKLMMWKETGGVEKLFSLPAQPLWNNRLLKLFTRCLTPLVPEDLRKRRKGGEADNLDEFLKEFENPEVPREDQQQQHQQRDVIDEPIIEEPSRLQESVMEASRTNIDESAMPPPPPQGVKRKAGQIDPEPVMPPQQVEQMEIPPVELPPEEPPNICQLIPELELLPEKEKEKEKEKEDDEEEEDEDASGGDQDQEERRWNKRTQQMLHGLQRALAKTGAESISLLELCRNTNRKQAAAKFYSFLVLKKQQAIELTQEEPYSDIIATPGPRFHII
UniProt O60287, sequence (O60287 whole entry): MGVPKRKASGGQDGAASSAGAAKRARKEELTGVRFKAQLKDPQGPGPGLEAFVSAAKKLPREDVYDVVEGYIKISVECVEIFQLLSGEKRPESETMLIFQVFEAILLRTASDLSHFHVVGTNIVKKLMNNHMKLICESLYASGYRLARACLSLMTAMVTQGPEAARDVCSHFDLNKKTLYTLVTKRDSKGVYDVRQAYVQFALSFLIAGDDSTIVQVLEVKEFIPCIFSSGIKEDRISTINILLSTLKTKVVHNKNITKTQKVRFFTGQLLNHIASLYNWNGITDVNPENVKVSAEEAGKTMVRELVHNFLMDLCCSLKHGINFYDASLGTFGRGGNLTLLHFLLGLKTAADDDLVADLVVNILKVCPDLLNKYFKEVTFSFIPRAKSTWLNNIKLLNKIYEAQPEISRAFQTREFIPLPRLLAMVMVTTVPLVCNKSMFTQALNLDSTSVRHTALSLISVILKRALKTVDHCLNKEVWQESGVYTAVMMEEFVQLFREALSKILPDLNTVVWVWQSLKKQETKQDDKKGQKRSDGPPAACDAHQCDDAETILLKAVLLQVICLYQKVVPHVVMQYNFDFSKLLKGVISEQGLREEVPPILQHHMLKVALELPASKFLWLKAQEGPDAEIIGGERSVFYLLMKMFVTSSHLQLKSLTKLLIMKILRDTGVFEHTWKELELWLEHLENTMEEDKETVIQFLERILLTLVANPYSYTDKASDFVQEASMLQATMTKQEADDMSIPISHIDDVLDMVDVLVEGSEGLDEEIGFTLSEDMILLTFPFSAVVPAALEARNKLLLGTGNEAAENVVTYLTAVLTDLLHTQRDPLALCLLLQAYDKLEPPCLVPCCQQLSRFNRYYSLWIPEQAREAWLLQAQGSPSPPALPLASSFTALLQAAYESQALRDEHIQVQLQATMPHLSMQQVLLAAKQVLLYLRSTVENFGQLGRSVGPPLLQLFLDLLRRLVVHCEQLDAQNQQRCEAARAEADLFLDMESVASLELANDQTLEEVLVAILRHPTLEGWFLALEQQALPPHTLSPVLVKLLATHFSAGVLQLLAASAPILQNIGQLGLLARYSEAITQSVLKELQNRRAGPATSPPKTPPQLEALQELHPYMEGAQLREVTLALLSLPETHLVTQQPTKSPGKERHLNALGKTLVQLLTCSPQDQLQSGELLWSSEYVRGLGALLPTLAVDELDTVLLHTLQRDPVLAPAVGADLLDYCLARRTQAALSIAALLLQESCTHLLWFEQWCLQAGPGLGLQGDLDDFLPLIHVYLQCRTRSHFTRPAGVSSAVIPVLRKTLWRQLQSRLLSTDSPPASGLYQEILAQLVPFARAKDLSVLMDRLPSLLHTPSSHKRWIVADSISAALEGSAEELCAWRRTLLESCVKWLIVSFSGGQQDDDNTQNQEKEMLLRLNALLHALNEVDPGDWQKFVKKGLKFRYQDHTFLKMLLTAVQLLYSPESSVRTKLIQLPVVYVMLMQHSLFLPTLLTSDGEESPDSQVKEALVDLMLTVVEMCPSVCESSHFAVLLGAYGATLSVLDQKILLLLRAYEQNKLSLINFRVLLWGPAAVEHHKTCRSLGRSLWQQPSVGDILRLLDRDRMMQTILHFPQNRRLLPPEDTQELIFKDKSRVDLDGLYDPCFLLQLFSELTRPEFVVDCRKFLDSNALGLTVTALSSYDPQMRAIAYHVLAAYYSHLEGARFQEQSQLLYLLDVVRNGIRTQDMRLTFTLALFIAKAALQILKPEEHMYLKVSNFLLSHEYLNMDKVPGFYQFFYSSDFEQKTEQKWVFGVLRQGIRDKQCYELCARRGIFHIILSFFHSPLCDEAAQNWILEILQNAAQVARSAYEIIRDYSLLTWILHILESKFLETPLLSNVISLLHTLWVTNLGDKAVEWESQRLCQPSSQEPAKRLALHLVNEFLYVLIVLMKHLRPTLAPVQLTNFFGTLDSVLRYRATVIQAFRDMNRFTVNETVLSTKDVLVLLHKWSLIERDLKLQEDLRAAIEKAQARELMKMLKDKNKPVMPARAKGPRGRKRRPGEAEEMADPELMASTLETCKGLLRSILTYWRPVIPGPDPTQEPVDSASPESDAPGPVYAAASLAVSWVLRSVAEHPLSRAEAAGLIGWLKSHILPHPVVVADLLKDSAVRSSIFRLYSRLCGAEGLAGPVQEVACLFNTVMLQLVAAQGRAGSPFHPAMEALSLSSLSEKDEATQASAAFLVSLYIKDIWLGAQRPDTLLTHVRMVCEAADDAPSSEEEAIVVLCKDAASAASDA
UniProt P50897, sequence (P50897 whole entry): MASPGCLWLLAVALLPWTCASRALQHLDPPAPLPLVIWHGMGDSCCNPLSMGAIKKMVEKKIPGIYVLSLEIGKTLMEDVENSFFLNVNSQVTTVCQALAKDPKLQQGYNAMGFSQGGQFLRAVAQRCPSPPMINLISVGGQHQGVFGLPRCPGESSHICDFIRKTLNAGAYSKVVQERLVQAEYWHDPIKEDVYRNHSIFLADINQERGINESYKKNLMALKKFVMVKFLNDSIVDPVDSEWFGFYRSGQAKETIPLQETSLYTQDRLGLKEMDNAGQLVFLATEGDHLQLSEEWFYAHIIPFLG
UniProt O43809, sequence (O43809 whole entry): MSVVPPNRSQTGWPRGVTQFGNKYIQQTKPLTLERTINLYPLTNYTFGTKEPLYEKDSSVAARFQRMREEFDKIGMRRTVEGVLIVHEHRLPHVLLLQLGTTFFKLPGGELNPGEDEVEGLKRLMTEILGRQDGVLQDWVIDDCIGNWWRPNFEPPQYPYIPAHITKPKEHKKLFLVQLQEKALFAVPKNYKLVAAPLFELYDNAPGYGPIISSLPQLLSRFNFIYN
UniProt P54578, sequence (P54578 whole entry): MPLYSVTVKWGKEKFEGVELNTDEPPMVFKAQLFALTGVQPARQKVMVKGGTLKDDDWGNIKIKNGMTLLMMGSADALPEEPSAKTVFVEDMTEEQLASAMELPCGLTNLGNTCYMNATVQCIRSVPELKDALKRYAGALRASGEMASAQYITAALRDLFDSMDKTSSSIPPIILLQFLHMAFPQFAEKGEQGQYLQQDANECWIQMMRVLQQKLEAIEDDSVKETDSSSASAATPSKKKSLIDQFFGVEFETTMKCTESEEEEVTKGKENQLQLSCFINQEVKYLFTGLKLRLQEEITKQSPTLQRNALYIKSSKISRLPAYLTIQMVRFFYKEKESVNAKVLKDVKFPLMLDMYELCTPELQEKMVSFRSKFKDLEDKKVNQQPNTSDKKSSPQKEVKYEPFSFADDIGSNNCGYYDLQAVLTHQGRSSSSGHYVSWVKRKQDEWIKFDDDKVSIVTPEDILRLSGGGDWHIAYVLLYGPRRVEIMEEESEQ
UniProt P41091, sequence (P41091 whole entry): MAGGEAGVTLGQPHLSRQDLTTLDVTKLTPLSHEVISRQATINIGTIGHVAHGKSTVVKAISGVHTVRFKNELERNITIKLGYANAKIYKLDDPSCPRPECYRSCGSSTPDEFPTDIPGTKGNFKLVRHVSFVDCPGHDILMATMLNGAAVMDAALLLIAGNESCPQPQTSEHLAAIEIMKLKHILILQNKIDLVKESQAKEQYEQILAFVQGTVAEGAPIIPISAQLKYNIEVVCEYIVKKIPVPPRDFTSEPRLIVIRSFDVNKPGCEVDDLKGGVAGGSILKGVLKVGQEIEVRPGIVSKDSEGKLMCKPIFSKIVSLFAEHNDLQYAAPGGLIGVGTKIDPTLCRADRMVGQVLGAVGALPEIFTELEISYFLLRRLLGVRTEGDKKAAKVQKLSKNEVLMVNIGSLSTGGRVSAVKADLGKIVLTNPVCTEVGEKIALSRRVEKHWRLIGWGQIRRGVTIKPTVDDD

Target	NP40-soluble protein abundance (concentration: 0.1mM)	NP40-soluble protein abundance (concentration: 0.5mM)	NP40-soluble protein abundance (concentration: 1mM)	NP40-soluble protein abundance (concentration: 2mM)	NP40-soluble protein abundance (concentration: 4mM)	NP40-soluble protein abundance (concentration: 6mM)	NP40-soluble protein abundance (concentration: 8mM)	NP40-soluble protein abundance (concentration: 10mM)
DNAJC8 (UniProt O75937)	0.838 ± 0.14	0.801 ± 0.056	1.1 ± 0.17	1.09 ± 0.056	1.08 ± 0.14	1.14 ± 0.12	1.05 ± 0.21	1.3 ± 0.25
URB1 (UniProt O60287)	1.07 ± 0.019	1.16 ± 0.061	1.21 ± 0.076	1.41 ± 0.097	1.79 ± 0.072	1.95 ± 0.13	2.18 ± 0.082	2.34 ± 0.033
AKR1A1 (UniProt P14550)	0.93 ± 0.035	0.912 ± 0.034	0.888 ± 0.04	0.876 ± 0.037	0.873 ± 0.047	0.849 ± 0.04	0.831 ± 0.088	0.825 ± 0.08
EIF2S3 (UniProt P41091)	1.02 ± 0.024	1.05 ± 0.045	0.967 ± 0.015	0.98 ± 0.071	0.981 ± 0.04	0.995 ± 0.038	0.956 ± 0.025	0.931 ± 0.065
UniProt P23025|F2Z2T2	1.07 ± 0.044	1.08 ± 0.049	1.21 ± 0.054	1.02 ± 0.1	1.05 ± 0.074	1.08 ± 0.14	1.12 ± 0.028	1.08 ± 0.097
RAD21 (UniProt O60216)	0.975 ± 0.037	0.991 ± 0.03	1.06 ± 0.023	1.07 ± 0.044	1.09 ± 0.028	1.07 ± 0.038	1.11 ± 0.062	1.12 ± 0.092
YARS (UniProt P54577)	0.952 ± 0.037	0.969 ± 0.029	0.92 ± 0.042	0.878 ± 0.048	0.864 ± 0.061	0.874 ± 0.048	0.872 ± 0.043	0.849 ± 0.066
NUDT21 (UniProt O43809)	1.11 ± 0.12	1.39 ± 0.12	1.64 ± 0.21	1.86 ± 0.31	2.02 ± 0.39	2.04 ± 0.35	1.97 ± 0.25	2.07 ± 0.44
PSMB4 (UniProt P28070)	0.926 ± 0.12	1.01 ± 0.11	0.939 ± 0.11	1.04 ± 0.14	1.05 ± 0.21	1.03 ± 0.22	0.945 ± 0.14	0.976 ± 0.14
PPT1 (UniProt P50897)	0.888 ± 0.06	0.859 ± 0.12	0.968 ± 0.083	0.872 ± 0.12	0.873 ± 0.068	0.887 ± 0.11	0.876 ± 0.059	0.861 ± 0.099
UniProt P26368|P26368-2	1.21 ± 0.06	1.64 ± 0.23	1.67 ± 0.25	1.69 ± 0.25	1.7 ± 0.29	1.75 ± 0.25	1.73 ± 0.29	1.71 ± 0.26
UniProt P04150|P04150-10|P04150-2|P04150-3|P04150-5|P04150-6|P04150-7|P04150-8|P04150-9|P04150-11|P04150-12|P04150-13	0.899 ± 0.13	0.946 ± 0.032	1.14 ± 0.072	1.07 ± 0.029	1.01 ± 0.043	0.999 ± 0.055	1.02 ± 0.046	1.05 ± 0.069
MCM2 (UniProt P49736)	1.01 ± 0.052	1.07 ± 0.071	0.975 ± 0.074	0.985 ± 0.099	0.974 ± 0.1	0.983 ± 0.1	0.944 ± 0.083	0.929 ± 0.074
UniProt P54578|P54578-2	0.975 ± 0.029	0.998 ± 0.021	0.935 ± 0.027	0.922 ± 0.013	0.903 ± 0.026	0.897 ± 0.02	0.895 ± 0.038	0.876 ± 0.046
